Experimental data taken from PubChem BioAssay AID1159580 (chemical genetic matrix, 2015).
Out of some 5,500 compounds screened, about 2,000 (36%) were called active. Inconclusive results (about 18%) are left out. The list shows a part of the results. A number with no mark means an inactive call. No stated cut-off is given here; in the data, active means normalized growth mostly below about 0.91 (no sharp cut-off); inconclusive means no clear call, values can overlap the other calls; inactive means mostly above about 0.92.

Assay: chemical genetic growth profiling, strain panel (AID 1159580);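 further: tested at 20 µM; growth read once vehicle control cultures reached saturation at 30 °C; 1 = growth at the plate median or of vehicle wells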
Settings: growth OD
[1] = S. cerevisiae deletion strains, locus YAL013W, strain DEP1, stronger effect = lower value
[2] = S. cerevisiae deletion strains, locus YBR229C, strain ROT2, stronger effect = lower value
[3] = S. cerevisiae deletion strains, locus YDL101C, strain DUN1, stronger effect = lower value
[4] = S. cerevisiae deletion strains, locus YDR150W, strain NUM1, stronger effect = lower value
[5] = S. cerevisiae deletion strains, locus YEL061C, strain CIN8, stronger effect = lower value
[6] = S. cerevisiae deletion strains, locus YGR078C, strain PAC10, stronger effect = lower value
[7] = S. cerevisiae deletion strains, locus YGR229C, strain SMI1, stronger effect = lower value
[8] = S. cerevisiae deletion strains, locus YHR030C, strain SLT2, stronger effect = lower value
[9] = S. cerevisiae deletion strains, locus YHR087W, strain rtc3, stronger effect = lower value
[10] = S. cerevisiae deletion strains, locus YJR043C, strain POL32, stronger effect = lower value
[11] = S. cerevisiae deletion strains, locus YJR075W, strain HOC1, stronger effect = lower value
[12] = S. cerevisiae deletion strains, locus YLR039C, strain RIC1, stronger effect = lower value
[13] = S. cerevisiae deletion strains, locus YLR058C, strain SHM2 (second series), stronger effect = lower value
[14] = S. cerevisiae deletion strains, locus YLR085C, strain ARP6, stronger effect = lower value
[15] = S. cerevisiae deletion strains, locus YLR262C, strain YPT6, stronger effect = lower value
[16] = S. cerevisiae deletion strains, locus YML094W, strain GIM5, stronger effect = lower value
[17] = S. cerevisiae deletion strains, locus YMR219W, strain ESC1, stronger effect = lower value
[18] = S. cerevisiae deletion strains, locus YMR263W, strain SAP30, stronger effect = lower value
[19] = S. cerevisiae deletion strains, locus YNL153C, strain GIM3, stronger effect = lower value
[20] = S. cerevisiae deletion strains, locus YNL298W, strain CLA4 (second series), stronger effect = lower value
[21] = S. cerevisiae deletion strains, locus YNL322C, strain KRE1, stronger effect = lower value
[22] = S. cerevisiae deletion strains, locus YNR030W, strain Alg12, stronger effect = lower value
[23] = S. cerevisiae deletion strains, locus YOL006C, strain TOP1, stronger effect = lower value
[24] = S. cerevisiae deletion strains, locus YPL055C, strain LGE1, stronger effect = lower value
[25] = S. cerevisiae deletion strains, locus YPL241C, strain CIN2, stronger effect = lower value
[26] = S. cerevisiae deletion strains, locus YPR135W, strain CTF4, stronger effect = lower value
[27] = S. cerevisiae strains, strain wild type, stronger effect = lower value

COc1cccc(-c2nc(C#N)c(N)o2)c1
normalized growth [1]: 0.987 | normalized growth [2]: 0.996 | normalized growth [3]: 0.995 | normalized growth [4]: 0.983 | normalized growth [5]: 1.02 | normalized growth [6]: 0.996 | normalized growth [7]: 0.938 (active) | normalized growth [8]: 0.708 | normalized growth [9]: 1 | normalized growth [10]: 0.968 | normalized growth [11]: 0.992 | normalized growth [12]: 0.945 | normalized growth [13]: 0.99 | normalized growth [14]: 0.79 | normalized growth [15]: 0.979 | normalized growth [16]: 1.01 | normalized growth [17]: 0.989 | normalized growth [18]: 0.944 | normalized growth [19]: 0.987 | normalized growth [20]: 0.946 | normalized growth [21]: 1.01 | normalized growth [22]: 0.989 | normalized growth [23]: 0.796 | normalized growth [24]: 0.966 | normalized growth [25]: 0.953 | normalized growth [26]: 0.871 | normalized growth [27]: 0.958

c1cc2c(cc1N=C1SCC3CCCCN13)OCO2 (configuration not stated)
normalized growth [1]: 1 | normalized growth [2]: 1.01 | normalized growth [3]: 1.02 | normalized growth [4]: 1.05 | normalized growth [5]: 0.991 | normalized growth [6]: 1.01 | normalized growth [7]: 0.997 | normalized growth [8]: 1.05 | normalized growth [9]: 0.995 | normalized growth [10]: 1.03 | normalized growth [11]: 1.03 | normalized growth [12]: 0.983 | normalized growth [13]: 1 | normalized growth [14]: 0.932 | normalized growth [15]: 1.12 | normalized growth [16]: 0.973 | normalized growth [17]: 1 | normalized growth [18]: 1.01 | normalized growth [19]: 1.02 | normalized growth [20]: 0.974 | normalized growth [21]: 1 | normalized growth [22]: 1 | normalized growth [24]: 0.996 | normalized growth [25]: 0.953 | normalized growth [26]: 1.05 | normalized growth [27]: 1

NC(=S)COc1ccccc1Cl
normalized growth [1]: 0.998 | normalized growth [2]: 0.985 | normalized growth (S. cerevisiae deletion strains, locus YCL061C, strain MRC1, stronger effect = lower value): 1 | normalized growth [3]: 1 | normalized growth (S. cerevisiae deletion strains, locus YDL134C, strain PPH21, stronger effect = lower value): 0.981 | normalized growth [4]: 0.998 | normalized growth [5]: 0.931 | normalized growth [6]: 1.03 | normalized growth [8]: 0.794 | normalized growth [9]: 1.04 | normalized growth (S. cerevisiae deletion strains, locus YJL187C, strain SWE1, stronger effect = lower value): 0.983 | normalized growth [10]: 0.994 | normalized growth [11]: 1.01 | normalized growth (S. cerevisiae deletion strains, locus YKL190W, strain CNB1, stronger effect = lower value): 0.968 | normalized growth [12]: 0.796 | normalized growth [13]: 0.982 | normalized growth [14]: 0.624 (active) | normalized growth [15]: 0.887 | normalized growth [16]: 0.947 | normalized growth [17]: 0.982 | normalized growth [18]: 1.01 | normalized growth [19]: 0.971 | normalized growth [20]: 0.799 (active) | normalized growth [21]: 0.994 | normalized growth [22]: 0.95 | normalized growth [23]: 0.294 (active) | normalized growth [24]: 1.04 | normalized growth [25]: 0.891 | normalized growth [26]: 0.801
